Structures are written as SMILES. A number with no mark means an inactive call. Records with an inconclusive call do not appear. Activity calls are given as the source filed them. Unless noted, calls come from the whole dose curve.

This is an account of results in PubChem BioAssay (Tox21).

The nature of test [1]: Nuclear factor erythroid 2-related factor 2/antioxidant responsive element (Nrf2/ARE) small molecule agonists: qHTS cell viability counter screen in human keratinocytes (AID 1919968; active = well fitted curve in the direction sought with a large enough effect in the repeat runs; an effect the other way counts as inactive or inconclusive; note: nearly all actives have a fitted effect of over 55% in size). In short, it runs like this: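 Cytotoxicity was multiplexed with the Nrf2/ARE luciferase assay in the same wells. Stably transfected HaCaT keratinocytes were treated with test compounds for 23 h at 37 C. Cell viability was then measured by CellTiter-Fluor fluorescence.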
In general terms: In qHTS, concentration-response curves come from the screen itself.

The nature of test [2]: Nuclear factor erythroid 2-related factor 2/antioxidant responsive element (Nrf2/ARE) small molecule agonists: luciferase reporter gene qHTS assay in human keratinocytes (AID 1919969). Note: nearly all actives have a fitted effect of over 35% in size. A general note: A reporter such as luciferase makes a cellular process visible.
For test [3], the target named is Gonadotropin-releasing hormone receptor (Homo sapiens) (UniProt P30968). Description: Human gonadotropin-releasing hormone receptor (GnRHR) small molecule agonists, calcium flux assay in GnRHR-HEK293 cells (AID 1920063). Note: nearly all actives have a fitted effect of over 35% in size. A digest of the protocol: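 Agonist activity was measured as intracellular calcium flux in HEK293 cells engineered to stably express human GnRHR. After dye loading for 1 hour at 37 C, compounds in DMSO were added and fluorescence was followed for 3 minutes.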

Test [4] deals with KiSS-1 receptor (Homo sapiens) (UniProt Q969F8). Put plainly: Human kisspeptin (KISS1R) small molecule agonists, calcium flux assay in KISS1R-HEK293 cells (AID 1920064; active = well fitted curve in the direction sought with a large enough effect in the repeat runs; an effect the other way counts as inactive or inconclusive). In short, it runs like this: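 Agonist activity is monitored as intracellular calcium rise in engineered HEK293 cells carrying human KISS1R. Cells are dye-loaded for 1 h at 37 C before compound addition, and fluorescence is recorded for 3 min.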
(Calcium assays in cells follow changes in intracellular calcium, usually with a dye or a luminescent sensor.)

A short description of test [5]: p53 small molecule agonists, cell-based qHTS assay with rat liver microsomes (AID 1963578). In short, it runs like this: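 Cells carrying a p53 response element–beta-lactamase reporter were plated and rested 5 h, then dosed with compound in DMSO plus rat liver microsomes and NADPH, each at 0.5 mg/mL final. After 16 h at 37 C, LiveBLAzer substrate was added for 2 h.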

The nature of test [6]: p53 small molecule agonists, cell-based qHTS assay with rat liver microsomes: qHTS cell viability counter screen (AID 1963580). Note: nearly all actives have a fitted effect of over 45% in size. In short, it runs like this:
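Counter screen for cytotoxicity under metabolic activation: rat liver microsomes and NADPH, 0.5 mg/mL final each, added with compounds to p53RE-bla HCT-116 cells; 16 h at 37 C, then ATP luminescence read.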

The nature of test [7]: p53 small molecule agonists, cell-based qHTS assay: qHTS cell viability counter screen (AID 1963581). Note: nearly all actives have a fitted effect of over 45% in size. In short, it runs like this: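 Viability was counter-screened in parallel with the p53 agonist reporter by measuring intracellular ATP luminescence in the same HCT-116 p53RE-bla wells after 16 h compound treatment at 37 C.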
Test [8] can be described thus: p53 small molecule agonists, cell-based qHTS assay (AID 1963582; active = well fitted activation curve with a large enough effect in the signal ratio in the repeat runs, not every such curve was filed as active; the % refers to the signal ratio). In short, it runs like this: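 Cells carrying a p53-responsive bla reporter are treated with test compounds for 16 h at 37 C; beta-lactamase activity is then detected with LiveBLAzer B/G FRET substrate after 2 h at room temperature.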
In test [9] the target is 5-hydroxytryptamine receptor 2A (Homo sapiens) (UniProt P28223). Description: 5-hydroxytryptamine receptor 2A (HTR2A) small molecule antagonists, cell-based qHTS assay (AID 1963586). Note: nearly all actives have a fitted effect of over 45% in size. Note: potency is the fitted concentration of half-maximal effect. In short, it runs like this: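 CHO cells stably expressing human HTR2A were plated for 18 h at 37 C, then loaded with calcium dye for 1 h. Compounds were preincubated 5 min at room temperature before DOI (4 nM solution) was added. Kinetic fluorescence was read for 3 min.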

For test [10] the target is unchanged. Description: 5-hydroxytryptamine receptor 2A (HTR2A) small molecule agonists, cell-based qHTS assay (AID 1963587). Note: nearly all actives have a fitted effect of over 30% in size. A digest of the protocol:
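HTR2A-CHO cells, plated 18 h at 37 C/5% CO2, dye-loaded 1 h at 37 C; compounds in DMSO added by pin tool (agonist mode). Intracellular calcium flux read as kinetic fluorescence on FDSS over 2 min at 1 s intervals.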

Test [11] has as its target Muscarinic acetylcholine receptor M1 (Homo sapiens) (UniProt P11229). Put plainly: Cholinergic receptor muscarinic 1 (CHRM1) small molecule antagonists, cell-based qHTS assay (AID 1963588). Note: nearly all actives have a fitted effect of over 40% in size. Note: potency is the fitted concentration of half-maximal effect. In short, it runs like this: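 Compounds were tested at 15 concentrations in three independent runs. Dye-loaded CHRM1-CHO cells were exposed 5 min at room temperature before stimulation by acetylcholine added at 50nM. Intracellular calcium was read kinetically on FDSS for 3 min.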

Test [12] shares this target. Put plainly: Cholinergic receptor muscarinic 1 (CHRM1) small molecule agonists, cell-based qHTS assay (AID 1963589). Note: nearly all actives have a fitted effect of over 35% in size. A digest of the protocol: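 Cells were plated and incubated 18 h at 37 C/5% CO2, loaded with calcium dye for 1 h at 37 C, then treated with compounds in DMSO. Fluorescence was recorded kinetically at 1 sec intervals.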
Test [13] in a line: cAMP Responsive Elements (CRE) small molecule agonists, cell-based qHTS assay (AID 1963590). In short, it runs like this:
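Cells carrying a CRE-driven beta-lactamase reporter (HEK 293T) are seeded, incubated overnight (18 h), and treated with test compounds for 3 h at 37 C; reporter activity is then detected with a FRET substrate after 2 h at room temperature.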

The nature of test [14]: cAMP Responsive Elements (CRE) small molecule antagonists, cell-based qHTS assay (AID 1963591; active = well fitted inhibition curve with a large enough effect in the signal ratio in the repeat runs, not every such curve was filed as active; the % refers to the signal ratio). A digest of the protocol: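 Cells (CRE-bla HEK 293T, DMEM with 10% dialyzed FBS and 25 mM HEPES) are seeded and incubated 18 h. Compounds are added with NKH477 agonist at 0.25 uM final for 3 h, then FRET substrate for 2 h.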
For test [15], the target named is Beta-2 adrenergic receptor (Homo sapiens) (UniProt P07550). Put plainly: Adrenergic beta2 receptor (ADRB2) small molecule antagonists, cell-based qHTS assay (AID 1963592). Note: series mostly up to about 92 µM; nearly all actives have a fitted effect of over 50% in size. In short, it runs like this:
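Assay format: CHO-ADRB2 cells, 18-20hr seeding at 37C/5% CO2, then compound plus 1nM isoproterenol agonist mix for 0.5hr RT. Homogeneous time-resolved fluorescence cAMP detection after 1hr, expressed as 665/615 nm ratio.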

In test [16] the target is D(2) dopamine receptor (Homo sapiens) (UniProt P14416). Put plainly: Dopamine D2 receptor (DRD2) small molecule agonists, cell-based qHTS assay (AID 1963594). Note: nearly all actives have a fitted effect of over 35% in size. A digest of the protocol:
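HEK293 cells stably expressing DRD2 were cultured 24 h at 37 C, then given Ro20-1724 (0.1 mM final) and compounds for 10 min at room temperature. NKH477 (200nM) was then added for 30 min. cAMP was read by HTRF.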

Test [17] shares this target. Put plainly: Dopamine D2 receptor (DRD2) small molecule antagonists, cell-based qHTS assay (AID 1963595; active = well fitted inhibition curve with a large enough effect in the signal ratio in the repeat runs, with a control signal flat; the % refers to the signal ratio). A digest of the protocol:
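Cells were plated and grown for 24 h at 37 °C. Ro20-1724 (0.1 mM final) went in first, then compound for 10 min. NKH477 (200 nM) with quinpirole (12 nM) followed for 30 min at RT, then HTRF detection reagents for 1 h.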

The nature of test [18]: p53 small molecule agonists, cell-based qHTS assay with human liver microsomes: qHTS cell viability counter screen (AID 1963579). Note: nearly all actives have a fitted effect of over 45% in size. A digest of the protocol:
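Cytotoxicity counter screen: p53RE-bla, 4,000 cells/well; 5 h settle, 37 C/5% CO2; cpd + HLM 0.5 mg/mL + NADPH 0.5 mg/mL (final); 16 h, 37 C; CellTiter-Glo, 30 min RT, luminescence.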

In test [19] the target is Beta-2 adrenergic receptor (Homo sapiens) (UniProt P07550). Put plainly: Adrenergic beta2 receptor (ADRB2) small molecule agonists, cell-based qHTS assay (AID 1963593).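 Note: CHO cells stably overexpressing human ADRB2.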 A digest of the protocol:
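CHO cells stably over-expressing ADRB2 were plated overnight at 37C, then dosed with compounds plus a stimulation mix containing 100uM IBMX and 25uM Ro-20-1724 for 0.5hr at room temperature. cAMP was measured by HTRF competition, 1hr.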
% is set by controls: 0 for no effect and ±100 for the full control effect.

Chain of Beta-2 adrenergic receptor (Homo sapiens) (P07550 whole entry, looked up): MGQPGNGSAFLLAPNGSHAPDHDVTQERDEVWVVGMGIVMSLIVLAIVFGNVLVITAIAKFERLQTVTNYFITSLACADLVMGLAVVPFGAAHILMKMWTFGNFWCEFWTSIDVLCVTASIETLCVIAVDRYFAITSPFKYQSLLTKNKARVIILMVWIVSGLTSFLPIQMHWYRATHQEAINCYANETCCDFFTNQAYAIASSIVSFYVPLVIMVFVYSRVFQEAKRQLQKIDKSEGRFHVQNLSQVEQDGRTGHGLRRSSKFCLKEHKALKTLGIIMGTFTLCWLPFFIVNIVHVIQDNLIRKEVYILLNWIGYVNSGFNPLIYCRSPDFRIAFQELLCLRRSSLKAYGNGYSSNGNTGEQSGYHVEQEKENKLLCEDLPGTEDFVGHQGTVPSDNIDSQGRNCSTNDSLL
Chain of KiSS-1 receptor (Homo sapiens) (Q969F8 whole entry, looked up): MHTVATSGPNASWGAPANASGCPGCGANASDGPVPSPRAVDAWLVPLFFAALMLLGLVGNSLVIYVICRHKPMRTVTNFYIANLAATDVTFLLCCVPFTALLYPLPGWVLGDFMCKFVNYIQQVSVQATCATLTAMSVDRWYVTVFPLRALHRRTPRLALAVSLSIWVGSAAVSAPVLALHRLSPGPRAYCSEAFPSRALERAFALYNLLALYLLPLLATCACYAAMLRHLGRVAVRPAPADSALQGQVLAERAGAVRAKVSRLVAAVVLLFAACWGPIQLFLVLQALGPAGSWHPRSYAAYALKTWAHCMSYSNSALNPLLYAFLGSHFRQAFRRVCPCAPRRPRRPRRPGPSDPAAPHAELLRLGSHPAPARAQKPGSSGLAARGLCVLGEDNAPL
Chain of D(2) dopamine receptor (Homo sapiens) (P14416 whole entry, looked up): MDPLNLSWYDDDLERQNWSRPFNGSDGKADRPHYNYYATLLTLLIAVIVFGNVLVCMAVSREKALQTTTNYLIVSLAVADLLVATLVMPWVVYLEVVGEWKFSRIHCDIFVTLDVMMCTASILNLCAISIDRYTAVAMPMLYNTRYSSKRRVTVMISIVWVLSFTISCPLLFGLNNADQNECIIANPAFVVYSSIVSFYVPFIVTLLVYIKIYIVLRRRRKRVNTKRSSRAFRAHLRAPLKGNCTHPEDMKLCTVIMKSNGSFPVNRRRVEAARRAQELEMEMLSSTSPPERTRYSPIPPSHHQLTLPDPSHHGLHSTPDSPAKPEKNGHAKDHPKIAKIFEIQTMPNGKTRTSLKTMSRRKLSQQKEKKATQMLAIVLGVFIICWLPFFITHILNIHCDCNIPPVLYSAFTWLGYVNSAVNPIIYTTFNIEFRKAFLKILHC
Chain of Gonadotropin-releasing hormone receptor (Homo sapiens) (P30968 whole entry, looked up): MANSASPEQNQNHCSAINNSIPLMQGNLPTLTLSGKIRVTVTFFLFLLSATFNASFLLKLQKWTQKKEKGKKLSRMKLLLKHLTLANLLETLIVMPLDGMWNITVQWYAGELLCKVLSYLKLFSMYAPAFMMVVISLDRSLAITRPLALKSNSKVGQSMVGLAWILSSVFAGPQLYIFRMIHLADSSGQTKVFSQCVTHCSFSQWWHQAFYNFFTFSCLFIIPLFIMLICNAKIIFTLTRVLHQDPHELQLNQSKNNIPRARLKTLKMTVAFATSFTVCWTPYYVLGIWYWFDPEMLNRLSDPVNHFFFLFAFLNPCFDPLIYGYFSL
Chain of Muscarinic acetylcholine receptor M1 (Homo sapiens) (P11229 whole entry, looked up): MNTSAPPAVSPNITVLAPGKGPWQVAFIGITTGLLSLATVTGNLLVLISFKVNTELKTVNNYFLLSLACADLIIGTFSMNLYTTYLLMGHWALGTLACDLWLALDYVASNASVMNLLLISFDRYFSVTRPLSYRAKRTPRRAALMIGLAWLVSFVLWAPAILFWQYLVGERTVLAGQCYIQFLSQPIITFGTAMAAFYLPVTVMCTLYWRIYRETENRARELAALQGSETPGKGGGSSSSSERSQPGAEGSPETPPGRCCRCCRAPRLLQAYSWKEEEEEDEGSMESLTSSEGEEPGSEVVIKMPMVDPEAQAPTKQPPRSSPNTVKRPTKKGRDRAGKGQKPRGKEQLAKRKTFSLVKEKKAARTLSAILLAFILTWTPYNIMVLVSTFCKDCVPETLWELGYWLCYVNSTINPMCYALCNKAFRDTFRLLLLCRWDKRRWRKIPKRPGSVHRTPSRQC
Chain of 5-hydroxytryptamine receptor 2A (Homo sapiens) (P28223 whole entry, looked up): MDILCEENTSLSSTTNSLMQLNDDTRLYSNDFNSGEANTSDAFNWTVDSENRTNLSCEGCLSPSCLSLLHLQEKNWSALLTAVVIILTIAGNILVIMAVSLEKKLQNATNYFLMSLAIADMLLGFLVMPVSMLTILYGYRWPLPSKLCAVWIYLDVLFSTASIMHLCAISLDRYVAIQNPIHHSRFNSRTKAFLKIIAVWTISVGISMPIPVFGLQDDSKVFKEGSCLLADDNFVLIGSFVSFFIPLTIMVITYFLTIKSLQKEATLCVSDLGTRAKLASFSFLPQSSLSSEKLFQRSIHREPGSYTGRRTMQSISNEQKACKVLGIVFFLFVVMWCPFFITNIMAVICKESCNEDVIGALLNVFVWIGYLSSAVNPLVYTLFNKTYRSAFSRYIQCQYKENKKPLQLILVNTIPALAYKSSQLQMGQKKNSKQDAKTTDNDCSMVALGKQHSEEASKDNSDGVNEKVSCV

As for `CC(C)CCCC(=O)O`, the Potency result in test [1], in test [2], in [3], in [5], in test [6] and in test [7] was “inactive” throughout. Moreover, the Potency result in [8], in [9], in test [10], in [11], in [12] and in test [13] was “inactive” in each case. The Potency result in test [14], in test [15], in test [16] and in test [17] was “inactive” throughout. Also, in [4], the result was inactive.
As to `CN(C)CCN(Cc1ccc(Cl)cc1)c1ccccn1`, the Potency result in [1], in [2], in test [3], in [6], in test [7] and in test [8] was “inactive” throughout. Moreover, the Potency entry in test [10], in [12], in test [13], in [14], in test [15] and in test [16] was “inactive” in each case. Besides, in test [17], the Potency entry was “inactive”. The result in test [4] was inactive. Further, in [11], the Potency was 7.29 µM (active).
As for `N#Cc1cc2ccccc2c2ccccc12`, the Potency entry in test [1], in test [2], in test [3], in [5], in test [18] and in [6] was “inactive” each time. In addition, the Potency entry in test [9], in [10], in test [12], in [13], in [14] and in test [15] was “inactive” each time. Moreover, the Potency entry in test [16] and in [17] was “inactive” each time. In addition, the outcome in test [4] was inactive.
Consider `O=C(CCN1CCN2CCCC2C1)N1c2ccccc2Sc2ccc(Cl)cc21` (stereo not drawn), for which the activity change, negative = cytotoxicity in test [1] is -13.5% [at 19 µM]; in test [18] it was -1.69% [at 13.5 µM]; in test [6], 2.61% [at 13.5 µM]; in test [7] it was -8.91% [at 13.5 µM]. For the same compound, in [2], the activity, positive = activation was -8.3% [at 19 µM]. For the same compound, the activity change in [3] is 0.23% [at 11.8 µM, hits give high values]. Also, the activation was -1.39% [at 15.8 µM] in test [4]; -0.768% [at 13.5 µM] in test [8]; -9.57% [at 15.9 µM] in [10]; 0.0294% [at 15.8 µM] in test [12]; 0.0795% [at 19 µM] in test [13]; -31% [at 19 µM] in test [16]. Further, the Potency in [9] is 8.94 µM (active). Further, the activity change, negative = inhibition is -4.08% [at 18.9 µM] in [14] and -8.25% [at 18.9 µM] in test [17].
For `CCCCCCCCCOC(C)=O`, the Potency result in test [1], in [2], in [3], in test [5], in test [18] and in test [8] was “inactive” in each case. Further, the Potency entry in test [10], in test [12], in test [14], in test [15], in test [19] and in [16] was “inactive” throughout. The Potency result in test [17] is “inactive”. For the same compound, the result in test [4] was inactive.
For the compound `Cc1cccc2nccnc12`, the Potency entry in [1], in test [2], in test [3], in test [18], in test [6] and in [7] was “inactive” in each case. The Potency result in test [8], in test [9], in test [10], in [11], in test [13] and in test [14] was “inactive” throughout. Besides, the Potency result in test [15], in test [16] and in [17] was “inactive” throughout. Besides, the outcome in test [4] was inactive.
`OC[C@@H](O)[C@H](O)[C@@H](O)[C@@H](O)CO`: the Potency entry in test [1], in [2], in test [3], in test [5], in [7] and in [8] was “inactive” throughout. In addition, the Potency entry in test [13], in [14], in [15], in test [19] and in test [17] was “inactive” each time. Besides, in test [4], the result was inactive.
For `OC[C@H](Cc1cccc(O)c1)[C@H](CO)Cc1cccc(O)c1`, the Potency entry in test [1], in test [2], in test [3], in [5], in [6] and in test [7] was “inactive” in each case. For the same compound, the Potency result in test [10], in test [11], in test [12], in test [13], in test [14] and in [15] was “inactive” each time. Besides, the Potency entry in [16] is “inactive”. The outcome in test [4] was inactive.
